# PubChem BioAssay (NCATS)
# Results filed as inconclusive are left out. Where a call stands in place of a potency, no number is given. Activity calls are given as the source filed them. Unless noted, calls follow the shape of the dose curve; as a rule, active = well fitted curve in the direction sought with a large enough effect; inconclusive = small, poorly fitted or top-dose-only effect, or another doubt; inactive = no such curve, though single readings can be large; an effect the other way counts as inactive or inconclusive.
# Tests used:
# [1] = target: Rap guanine nucleotide exchange factor 3 (Homo sapiens) (UniProt O95398); experiment: Confirmatory qHTS for antagonist of cAMP-regulated guanine nucleotide exchange factor 3 (EPAC1) (AID 1645880); conditions: EPAC1 Rap1B-BODIPY-GDP exchange, fluorescence; activity, negative = inhibition: at 115 µM (top of the series); also: nearly all actives have a fitted effect of over 55% in size; also: potency is read from the fitted curve at half-maximal effect
# In short: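 Nucleotide exchange uses 100 nM EPAC1, 250 nM RAP1B-BODIPY-GDP and 50 uM GDP, with compounds in a concentration-titration series. After 5 min at room temperature, fluorescence (480 nm ex/540 nm em) is read every 5 min for 30 min. Data are normalized to control ATA and DMSO.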
# [2] = target: Rap guanine nucleotide exchange factor 3 (Homo sapiens) (UniProt O95398); experiment: Confirmatory qHTS for agonist of cAMP-regulated guanine nucleotide exchange factor 3 (EPAC1) (AID 1645881);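 also: EPAC1 catalysed release of BODIPY-GDP from Rap1B seen as fluorescence loss; nearly all actives have a fitted effect of over 75% in size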
# [3] = target: Rap guanine nucleotide exchange factor 4 (Homo sapiens) (UniProt Q8WZA2); experiment: Confirmatory qHTS for agonist of cAMP-regulated guanine nucleotide exchange factor 4 (EPAC2) (AID 1645884);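 also: nucleotide exchange releases bodipy-GDP from Rap1 and this lowers its fluorescence; nearly all actives have a fitted effect of over 65% in size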
# [4] = target: Rap guanine nucleotide exchange factor 4 (Homo sapiens) (UniProt Q8WZA2); experiment: Confirmatory qHTS for antagonist of cAMP-regulated guanine nucleotide exchange factor 4 (EPAC2) (AID 1645885); also: nearly all actives have a fitted effect of over 25% in size; also: potency is read from the fitted curve at half-maximal effect
# [5] = target: Rap guanine nucleotide exchange factor 3 (Homo sapiens) (UniProt O95398); experiment: Counterscreen qHTS for antagonist of cAMP-regulated guanine nucleotide exchange factor 3 (EPAC1) (AID 1645888);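 also: fluorescence loss as bound BODIPY-GDP is released from Rap1B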
# In short: (§1)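 Rap1B–BODIPY-GDP (250 nM) with 50 uM GDP; compounds pin-transferred to 9.74 nM–152 uM final (activator) or from 7.32 nM upwards (inhibitor). Fluorescence Ex/Em 480/540 nm read at 5 and 30 min, then after adding cAMP or buffer, at room temperature.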
# [6] = target: Rap guanine nucleotide exchange factor 3 (Homo sapiens) (UniProt O95398); experiment: Counterscreen qHTS for agonist of cAMP-regulated guanine nucleotide exchange factor 3 (EPAC1) (AID 1645889); also: nearly all actives have a fitted effect of over 40% in size
# In short: as §1
# [7] = target: Catechol O-methyltransferase (Homo sapiens) (UniProt P21964); experiment: Confirmatory Screen for Target Class Profiling of Small Molecule Inhibitors of Methyltransferases (AID 1745852; calls by dose curve; also: potency is read from the fitted curve at half-maximal effect); conditions: MTase-Glo luminescence, SAH detection, recombinant enzyme; measured here: COMT max response; stronger effect = lower value
# [8] = target: Guanidinoacetate N-methyltransferase (Homo sapiens) (UniProt Q14353); experiment: as above; conditions: activity change, negative = inhibition: at 57.3 µM (top of the series) unless noted
# [9] = target: Nicotinamide N-methyltransferase (Homo sapiens) (UniProt P40261); experiment: as above; conditions: MTase-Glo luminescence, SAH detection, recombinant enzyme; measured here: NNMT max response; stronger effect = lower value
# [10] = target: Phenylethanolamine N-methyltransferase (Homo sapiens) (UniProt P11086); experiment: as above; conditions: MTase-Glo luminescence, SAH detection, recombinant enzyme; measured here: PNMT max response; stronger effect = lower value
# [11] = AP1 Signaling Pathway (AID 357; active = well fitted curve in either direction with a large enough effect, not every such curve was filed as active;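 also: ME-180 reporter cells stimulated with EGF at its EC50 level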); conditions: ME-180 AP-1-bla reporter, EGF-induced, beta-lactamase ratio, 5 h; at 7.69 µM (top of the series) unless noted
# In short: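 First, ME-180 AP-1-bla cells were cultured overnight at 37 °C in low-serum Opti-MEM. Next, titrated compounds with EC50 EGF were incubated 5 hours. Finally, CCF4 was added for 2.5 hours and the 460/530 nm ratio recorded.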
# [12] = NFAT Signaling Pathway (AID 444; active = well fitted curve in either direction with a large enough effect, not every such curve was filed as active;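 also: carbachol stimulus at about its EC50 of 1 µM final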); conditions: Jurkat NFAT-bla M1, carbachol, beta-lactamase ratio, 5 h; at 7.69 µM (top of the series) unless noted
# In short: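 Jurkat cells with NFAT-driven β-lactamase reporter and co-expressed M1 receptor, stimulated with carbachol (final 1 uM, ~EC50), compound titration, 5 h at 37 °C. CCF4 loaded 1 h at RT; 460/530 nm ratio gave %activity and AC50.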
# [13] = Stat Signaling Pathway (AID 446; active = well fitted curve in either direction with a large enough effect, not every such curve was filed as active;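 also: ME-180 cervical cancer cells given 40 pM IL-6 alongside compound; SIE-controlled beta-lactamase reporter measured as 460/530 nm FRET emission ratio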)
# In short: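 IL-6/STAT signaling read in ME-180 cells via an SIE beta-lactamase reporter. Stimulus was 40 pM IL-6 (its AC50) for 5 hrs, so both activation and inhibition register.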
# [14] = target: Glucocorticoid receptor (Homo sapiens) (UniProt P04150); experiment: GR-GFP Redistribution (AID 450;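 active = compounds whose dose series gives a full or clear partial fitted curve of increased nuclear translocation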; also: potency is read from the fitted curve at half-maximal effect); conditions: U2OS GR-GFP nuclear translocation, laser cytometry, 2 h
# [15] = target: Glucocorticoid receptor (Homo sapiens) (UniProt P04150); experiment: GR-EFC Redistribution (AID 451; calls by dose curve; also: potency is read from the fitted curve at half-maximal effect); conditions: CHO-K1 GR-EFC translocation, beta-gal luminescence, 2 h
# In short: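 CHO-K1 cells expressing nuclear EA and GR-ED fragments of b-gal; compounds titrated up to 46 uM final, 2 h at 37 C. GR nuclear translocation read as complemented b-gal luminescence after 1 h RT detection.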
# [16] = target: Mitogen-activated protein kinase 10 (Mus musculus) (UniProt Q61831); experiment: JNK3 AlphaScreen Assay (AID 530; active = well fitted curve in either direction with a large enough effect, not every such curve was filed as active;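 also: kinase came from lysate of stimulated human HepG2 cells; signal reports phosphorylation of biotinylated GST-cJun 1-79 at Ser73 with 10 µM ATP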)
# In short: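 Pre-activated (IL-1β/TNFα) JNK3 in HepG2 lysates phosphorylates biotin-GST-cJun(1-79), 10 uM ATP; anti-phospho-cJun(Ser73) AlphaScreen read at room temperature, pH 7.6 Tris buffer. Compounds pre-incubated 15 min as titrations.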
# [17] = target: 3',5'-cyclic-AMP phosphodiesterase 4B (Homo sapiens) (UniProt Q07343); experiment: qHTS Assay for Inhibitors of PDE-IV (AID 607; active = well fitted activation curve with a large enough effect in the main read-out, with a control signal flat, not every such curve was filed as active)
# In short: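 Live HEK293 cells with a modified cyclic nucleotide-gated (CNG) channel report intracellular cAMP via membrane-potential dye fluorescence (ex 535/em 590 nm). Endogenous PDE-IV was targeted. Compounds were tested at up to 22.9 uM final; RO 20-1724 100 uM served as control.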
# [18] = target: Tumor susceptibility gene 101 protein (Homo sapiens) (UniProt Q99816); experiment: qHTS Assay for Iinhibitors of HIV-1 Budding by Blocking the Interaction of PTAP/TSG101: Hit Validation (AID 651600); also: potency is read from the fitted curve at half-maximal effect; nearly all actives have a fitted effect of over 70% in size
# In short: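 Fluorescence polarization binding assay: Tsg101 binding domain (10 uM) mixed with compounds and FITC-labeled PTAP peptide (50 nM) in HEPES pH 7.5, 0.15 M NaCl, 0.01% Tween 20, EDTA, TCEP; 20 min at r.t.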
# [19] = qHTS Assay for Identification of Small Molecule Agonists for Hypoxia Response Element Signaling Pathway (AID 914; active = well fitted activation curve with a large enough effect in the signal ratio, with a control signal flat, not every such curve was filed as active; the % refers to the signal ratio); conditions: ME-180 (cervical carcinoma) HRE-bla reporter, beta-lactamase ratio, CoCl2, 17 h; activation: stronger effect = higher value
# In short: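 qHTS titration; ME-180 HRE-bla cells; EC50 CoCl2 co-treatment, 17 h at 37 degrees Celsius; CCF4 dye, ex 405nm, em 460nm and 530nm; %Activity from ratio; AC50.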
# Glucocorticoid receptor (Homo sapiens), sequence (P04150 whole entry, looked up, the tested form may be a part): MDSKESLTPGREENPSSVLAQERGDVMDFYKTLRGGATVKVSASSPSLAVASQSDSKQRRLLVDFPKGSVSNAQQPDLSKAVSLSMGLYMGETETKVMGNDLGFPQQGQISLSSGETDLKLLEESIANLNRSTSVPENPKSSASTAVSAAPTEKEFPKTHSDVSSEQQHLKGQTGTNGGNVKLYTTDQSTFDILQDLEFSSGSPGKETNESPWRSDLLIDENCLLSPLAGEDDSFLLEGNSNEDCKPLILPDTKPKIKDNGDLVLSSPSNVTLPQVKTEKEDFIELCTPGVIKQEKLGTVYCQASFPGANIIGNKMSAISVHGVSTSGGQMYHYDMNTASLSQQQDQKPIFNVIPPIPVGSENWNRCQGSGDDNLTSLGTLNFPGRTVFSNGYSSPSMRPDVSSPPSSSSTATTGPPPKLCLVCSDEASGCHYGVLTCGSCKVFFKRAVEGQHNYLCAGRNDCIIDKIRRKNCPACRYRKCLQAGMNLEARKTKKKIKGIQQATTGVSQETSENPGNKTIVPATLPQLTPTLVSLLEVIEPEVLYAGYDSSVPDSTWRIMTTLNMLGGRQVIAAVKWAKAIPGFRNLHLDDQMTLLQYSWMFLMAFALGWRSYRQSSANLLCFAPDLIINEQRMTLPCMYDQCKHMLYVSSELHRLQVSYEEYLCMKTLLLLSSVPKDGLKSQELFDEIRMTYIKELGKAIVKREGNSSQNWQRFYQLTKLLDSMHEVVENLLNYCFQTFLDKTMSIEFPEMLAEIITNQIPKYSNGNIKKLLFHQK
# Rap guanine nucleotide exchange factor 4 (Homo sapiens), sequence (Q8WZA2 whole entry, looked up): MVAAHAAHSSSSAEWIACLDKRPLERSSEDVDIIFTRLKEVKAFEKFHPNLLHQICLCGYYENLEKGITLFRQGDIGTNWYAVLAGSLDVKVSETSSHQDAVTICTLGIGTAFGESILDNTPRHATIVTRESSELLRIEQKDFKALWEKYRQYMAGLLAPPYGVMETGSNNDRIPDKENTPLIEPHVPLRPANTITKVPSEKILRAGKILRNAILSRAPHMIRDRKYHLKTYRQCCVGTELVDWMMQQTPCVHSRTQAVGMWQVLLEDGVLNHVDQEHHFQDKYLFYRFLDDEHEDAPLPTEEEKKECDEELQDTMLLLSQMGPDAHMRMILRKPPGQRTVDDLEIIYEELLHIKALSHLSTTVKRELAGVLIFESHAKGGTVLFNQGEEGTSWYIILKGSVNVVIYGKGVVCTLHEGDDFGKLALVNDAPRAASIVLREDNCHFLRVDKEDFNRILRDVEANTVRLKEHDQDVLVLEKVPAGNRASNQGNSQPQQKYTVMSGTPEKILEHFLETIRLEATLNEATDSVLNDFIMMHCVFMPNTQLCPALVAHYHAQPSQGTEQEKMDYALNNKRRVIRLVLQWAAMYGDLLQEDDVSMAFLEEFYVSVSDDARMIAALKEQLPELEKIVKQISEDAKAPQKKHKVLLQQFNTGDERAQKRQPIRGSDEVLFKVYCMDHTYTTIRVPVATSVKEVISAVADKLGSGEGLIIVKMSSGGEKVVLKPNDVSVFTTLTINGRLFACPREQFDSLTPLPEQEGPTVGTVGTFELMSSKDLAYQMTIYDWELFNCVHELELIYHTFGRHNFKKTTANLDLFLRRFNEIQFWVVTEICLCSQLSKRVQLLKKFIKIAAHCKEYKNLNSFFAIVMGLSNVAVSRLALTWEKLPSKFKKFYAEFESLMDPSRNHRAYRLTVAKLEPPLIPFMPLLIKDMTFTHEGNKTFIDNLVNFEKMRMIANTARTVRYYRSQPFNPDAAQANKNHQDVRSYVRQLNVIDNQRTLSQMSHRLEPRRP
# Rap guanine nucleotide exchange factor 3 (Homo sapiens), sequence (O95398 whole entry, looked up): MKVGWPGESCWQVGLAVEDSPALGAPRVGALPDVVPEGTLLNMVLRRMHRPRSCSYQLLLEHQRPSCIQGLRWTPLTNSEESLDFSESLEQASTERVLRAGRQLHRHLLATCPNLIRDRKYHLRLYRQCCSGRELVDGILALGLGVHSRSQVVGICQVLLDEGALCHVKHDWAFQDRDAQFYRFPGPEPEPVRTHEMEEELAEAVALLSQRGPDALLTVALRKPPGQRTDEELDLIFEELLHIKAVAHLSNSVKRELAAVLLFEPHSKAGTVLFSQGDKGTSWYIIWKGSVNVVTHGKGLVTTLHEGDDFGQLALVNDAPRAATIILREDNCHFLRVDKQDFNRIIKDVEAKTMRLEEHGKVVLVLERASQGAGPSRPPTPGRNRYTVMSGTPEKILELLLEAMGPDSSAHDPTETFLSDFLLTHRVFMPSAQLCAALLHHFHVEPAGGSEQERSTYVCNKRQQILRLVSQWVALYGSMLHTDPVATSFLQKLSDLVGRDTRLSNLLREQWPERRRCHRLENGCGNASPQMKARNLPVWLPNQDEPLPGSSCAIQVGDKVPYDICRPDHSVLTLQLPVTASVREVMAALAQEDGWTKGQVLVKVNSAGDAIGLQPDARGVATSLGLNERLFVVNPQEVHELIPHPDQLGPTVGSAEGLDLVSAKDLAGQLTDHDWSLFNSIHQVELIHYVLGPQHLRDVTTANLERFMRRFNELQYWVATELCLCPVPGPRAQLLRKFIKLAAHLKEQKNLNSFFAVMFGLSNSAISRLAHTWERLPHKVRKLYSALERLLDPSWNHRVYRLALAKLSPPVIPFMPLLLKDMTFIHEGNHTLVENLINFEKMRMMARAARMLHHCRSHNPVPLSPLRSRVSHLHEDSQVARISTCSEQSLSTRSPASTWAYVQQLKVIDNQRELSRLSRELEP
# Phenylethanolamine N-methyltransferase (Homo sapiens), sequence (P11086 whole entry, looked up): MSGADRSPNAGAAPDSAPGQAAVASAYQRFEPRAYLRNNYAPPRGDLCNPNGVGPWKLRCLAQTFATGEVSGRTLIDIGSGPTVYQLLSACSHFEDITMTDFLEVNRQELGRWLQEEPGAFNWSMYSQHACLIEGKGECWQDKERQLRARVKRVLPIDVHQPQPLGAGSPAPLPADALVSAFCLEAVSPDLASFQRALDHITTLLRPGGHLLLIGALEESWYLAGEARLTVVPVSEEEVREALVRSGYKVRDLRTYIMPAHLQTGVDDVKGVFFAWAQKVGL
# Catechol O-methyltransferase (Homo sapiens), sequence (P21964 whole entry, looked up): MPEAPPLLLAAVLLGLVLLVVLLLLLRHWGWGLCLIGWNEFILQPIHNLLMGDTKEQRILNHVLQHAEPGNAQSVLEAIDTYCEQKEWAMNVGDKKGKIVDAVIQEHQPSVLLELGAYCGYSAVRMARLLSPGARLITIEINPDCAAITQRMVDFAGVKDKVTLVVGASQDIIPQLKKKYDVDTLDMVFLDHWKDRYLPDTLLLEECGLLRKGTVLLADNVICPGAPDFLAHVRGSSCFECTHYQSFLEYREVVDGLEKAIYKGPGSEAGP
# Tumor susceptibility gene 101 protein (Homo sapiens), sequence (Q99816 whole entry, looked up, the tested form may be a part): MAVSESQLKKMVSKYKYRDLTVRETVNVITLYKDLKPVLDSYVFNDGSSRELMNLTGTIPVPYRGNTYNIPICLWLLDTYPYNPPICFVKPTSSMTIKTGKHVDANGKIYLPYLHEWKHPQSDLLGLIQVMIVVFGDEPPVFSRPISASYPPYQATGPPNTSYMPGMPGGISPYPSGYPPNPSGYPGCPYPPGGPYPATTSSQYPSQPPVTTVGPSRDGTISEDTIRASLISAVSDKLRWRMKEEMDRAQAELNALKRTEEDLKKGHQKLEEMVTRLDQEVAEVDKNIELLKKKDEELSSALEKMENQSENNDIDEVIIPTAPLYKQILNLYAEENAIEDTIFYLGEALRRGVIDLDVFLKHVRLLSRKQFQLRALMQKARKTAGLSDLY
# 3',5'-cyclic-AMP phosphodiesterase 4B (Homo sapiens), sequence (Q07343 whole entry, looked up): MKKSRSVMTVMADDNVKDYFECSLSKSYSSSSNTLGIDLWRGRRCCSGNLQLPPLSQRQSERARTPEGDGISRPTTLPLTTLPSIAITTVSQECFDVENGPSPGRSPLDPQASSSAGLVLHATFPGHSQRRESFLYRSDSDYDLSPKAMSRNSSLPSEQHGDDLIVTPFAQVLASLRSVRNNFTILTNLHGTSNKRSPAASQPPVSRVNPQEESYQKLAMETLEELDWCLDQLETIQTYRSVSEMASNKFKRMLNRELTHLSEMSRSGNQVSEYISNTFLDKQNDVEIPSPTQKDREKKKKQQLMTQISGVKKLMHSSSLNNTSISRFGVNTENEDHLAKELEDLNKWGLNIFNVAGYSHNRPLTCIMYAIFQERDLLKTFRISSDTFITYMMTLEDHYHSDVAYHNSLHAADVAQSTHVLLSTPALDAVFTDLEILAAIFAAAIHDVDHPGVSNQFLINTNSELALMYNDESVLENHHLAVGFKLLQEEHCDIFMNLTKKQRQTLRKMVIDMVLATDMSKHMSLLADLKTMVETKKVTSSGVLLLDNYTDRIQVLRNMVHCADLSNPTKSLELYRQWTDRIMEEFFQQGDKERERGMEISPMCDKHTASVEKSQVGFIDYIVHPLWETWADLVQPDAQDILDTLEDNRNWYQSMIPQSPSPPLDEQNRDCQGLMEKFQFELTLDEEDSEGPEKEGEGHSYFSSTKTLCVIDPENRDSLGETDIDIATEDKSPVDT
# Nicotinamide N-methyltransferase (Homo sapiens), sequence (P40261 whole entry, looked up): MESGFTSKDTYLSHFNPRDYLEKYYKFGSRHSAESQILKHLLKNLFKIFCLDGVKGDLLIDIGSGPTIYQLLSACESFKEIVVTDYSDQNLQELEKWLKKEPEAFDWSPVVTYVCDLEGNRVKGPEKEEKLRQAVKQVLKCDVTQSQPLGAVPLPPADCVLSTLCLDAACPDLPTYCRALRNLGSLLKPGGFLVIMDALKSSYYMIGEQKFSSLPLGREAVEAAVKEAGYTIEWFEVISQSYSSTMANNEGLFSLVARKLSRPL
smiles,measurement,setting,value
CCCc1cc2c(-c3ccccc3)cc(=O)oc2cc1OCc1ccc(C(=O)O)o1,Potency,[1],75.7 µM (active)
same,Potency,[2],inactive
same,Potency,[3],inactive
same,Potency,[4],inactive
same,Potency,[5],inactive
same,Potency,[6],inactive
same,activity,[7],-44.4%
same,Potency,[8],24.1 µM (active)
same,activity,[9],-57.8%
same,activity,[10],-42%
NS(=O)(=O)c1ccc(N=Nc2c[nH]c(=O)c(O)c2)cc1,"activity change, negative = inhibition",[11],8.24% (inactive)
same,"activity change, negative = inhibition",[12],-22.1% (inactive)
same,outcome,[13],inactive
same,Potency,[14],> 46 µM (inactive)
same,Potency,[15],> 9.22 µM (inactive)
same,"activity change, negative = inhibition",[16],-17.1% [at 11.4 µM] (inactive)
same,Potency,[17],inactive
same,Potency,[18],18.3 µM (active)
same,Potency,[1],42.6 µM (active)
same,Potency,[2],inactive
same,Potency,[3],inactive
same,Potency,[4],84.9 µM (active)
same,Potency,[5],inactive
same,Potency,[6],inactive
CC(NC(=O)Nc1ccc(O)cc1)(C(F)(F)F)C(F)(F)F,"activity change, negative = inhibition",[11],5.47% [at 17.2 µM] (inactive)
same,"activity change, negative = inhibition",[12],11.8% [at 17.2 µM] (inactive)
same,outcome,[13],inactive
same,Potency,[14],> 20.6 µM (inactive)
same,activation,[19],8.6% (inactive)
same,Potency,[1],inactive
same,Potency,[2],inactive
same,activation,[3],"-12.7% [at 17.1 µM, percent relative to cAMP agonist control] (inactive)"
same,Potency,[4],inactive
same,"activity change, negative = inhibition",[5],-9.73% [at 30.8 µM] (inactive)
same,activation,[6],3.78% [at 30.8 µM] (inactive)
CC1CCCN(C(=O)c2cccc(S(=O)(=O)Nc3cc(C(F)(F)F)ccc3Cl)c2)C1 (stereo not drawn),Potency,[1],21.3 µM (active)
same,Potency,[2],inactive
same,Potency,[3],inactive
same,Potency,[4],26.9 µM (active)
same,Potency,[5],inactive
same,Potency,[6],inactive
CCCSc1nc(C)cc(C)c1S(=O)(=O)c1ccccc1C,Potency,[1],inactive
same,Potency,[2],inactive
same,Potency,[3],inactive
same,Potency,[4],inactive
same,Potency,[5],inactive
same,Potency,[6],inactive
O=C(O)CC1Sc2nc3ccccc3n2C1=O (stereo not drawn),"activity change, negative = inhibition",[11],12.1% [at 17.2 µM] (inactive)
same,"activity change, negative = inhibition",[12],6.71% [at 17.2 µM] (inactive)
same,outcome,[13],inactive
same,Potency,[14],> 20.6 µM (inactive)
same,Potency,[1],inactive
same,Potency,[2],inactive
same,activation,[3],"10.5% [at 17.1 µM, percent relative to cAMP agonist control] (inactive)"
same,Potency,[4],inactive
same,"activity change, negative = inhibition",[5],-7.87% [at 30.8 µM] (inactive)
same,activation,[6],12.5% [at 30.8 µM] (inactive)
C/C(CC(=O)Nc1ccc2ccccc2c1)=N\NC(=O)c1ccc(O)c(O)c1,Potency,[1],53.6 µM (active)
same,Potency,[2],inactive
same,Potency,[3],inactive
same,Potency,[4],inactive
same,Potency,[5],inactive
same,Potency,[6],inactive
